The source made the active and inactive calls. Unless noted, how the calls were made is not given here.

The test system of test [1] is Wnt5a (protein binding on small-molecule microarray). Kind of test: small molecules binding Wnt5a protein – biophysical, small-molecule microarray, 635/667 nm fluorescence, primary screen (AID 1142).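 Further: fluorescence read at 667 nm with signal to noise per printed feature.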 Conditions: 635 nm fluorescence, higher = more signal.
The nature of test [2]: ATP-based viability of Huh7 replicon cells – cell-based, CellTiter-Glo luminescence, basal, 48 h, cytotoxicity control for HCV replication inhibitor project, primary screen (AID 1143).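 Further: Huh7 hepatoma cells carrying a hepatitis C replication reporter with no stimulus; test concentration not given here.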 Conditions: higher = more signal, called active from +8 up or from −8 down.
Test [3] in a line: Pseudomonas biofilm growth suppression – PAO1 strain, BacTiter-Glo luminescence, LB-PBS, primary screen (AID 1144). Conditions: P. aeruginosa PAO1 biofilm, 12 h, higher = more signal.
Test [4] in a line: basal CRE-LacZ reporter activity in PC12 – cell-based, unstimulated, primary screen (AID 1145). Conditions: no forskolin, luminescence, 4.5 h, higher = more signal, called active from +8 up or from −8 down.
Test [5] can be described thus: forskolin-driven CRE-LacZ activity in PC12 – cell-based, CRE-LacZ reporter, forskolin-stimulated, primary screen (AID 1146).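 Further: PC12 cells with 6xCRE LacZ reporter stimulated by forskolin 10 µM; beta-galactosidase reporter signal reflecting CREB driven transcription.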 Conditions: luminescence, 4.5 h, higher = more signal, called active from +8 up or from −8 down.
For test [6], the target named is Streptavidin (Streptomyces avidinii) (UniProt P22629). As to the kind of experiment: compounds binding control protein streptavidin – biophysical, small-molecule microarray, 635/667 nm fluorescence, artefact control for SMM compound annotation, primary screen (AID 1147).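 Further: signal reflects streptavidin binding to arrayed compounds as a control protein.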 Conditions: higher = more signal.
Test [7] is described as follows: probe aInhba binding on compound microarray – biochemical, small-molecule microarray, 635/667 nm fluorescence, primary screen (AID 1148).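 Further: score merges 667nm spot fluorescence with signal-to-noise for antibody binding to printed compounds.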 Conditions: higher = more signal.
Test [8] has as its target Torsin-1A (Homo sapiens) (UniProt O14656). Kind of test: TOR1A wild-type binding on microarray – cell lysate, small-molecule microarray, lysate, 635/667 nm, primary screen (AID 1149). Conditions: COS7 hTOR1A-WT lysate, 635 nm fluorescence, higher = more signal.
Test [9] shares this target. As to the kind of experiment: torsin A mutant lysate binding on microarrays – cell lysate, small-molecule microarray, COS7 lysate, 635/667 nm fluorescence, primary screen (AID 1150).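 Further: score pools 667 nm emission and signal to noise measuring lysate protein binding.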 Conditions: COS7 hTOR1A mutant lysate, 635 nm fluorescence, higher = more signal.
The subject of test [10] is Sonic hedgehog protein (Shh). As to the kind of experiment: Sonic hedgehog microarray binding compounds – biochemical, small-molecule microarray, 635/667 nm fluorescence, primary screen (AID 1151).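 Further: Shh protein binding to compounds spotted on small-molecule microarray slides; score combines spot fluorescence intensity with signal-to-noise across triplicate slides.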 Conditions: 635 nm fluorescence, higher = more signal.

Torsin-1A (Homo sapiens), sequence (O14656 whole entry, looked up): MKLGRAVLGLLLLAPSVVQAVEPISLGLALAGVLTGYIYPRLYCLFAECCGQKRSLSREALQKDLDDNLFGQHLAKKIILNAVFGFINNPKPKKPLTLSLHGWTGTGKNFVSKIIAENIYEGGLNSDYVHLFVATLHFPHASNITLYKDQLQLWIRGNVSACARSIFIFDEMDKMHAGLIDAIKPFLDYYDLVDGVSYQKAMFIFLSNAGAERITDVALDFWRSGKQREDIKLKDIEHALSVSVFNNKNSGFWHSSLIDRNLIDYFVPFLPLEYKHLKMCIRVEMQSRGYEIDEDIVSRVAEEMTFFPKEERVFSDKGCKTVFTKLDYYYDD
Streptavidin (Streptomyces avidinii), sequence (P22629 whole entry, looked up): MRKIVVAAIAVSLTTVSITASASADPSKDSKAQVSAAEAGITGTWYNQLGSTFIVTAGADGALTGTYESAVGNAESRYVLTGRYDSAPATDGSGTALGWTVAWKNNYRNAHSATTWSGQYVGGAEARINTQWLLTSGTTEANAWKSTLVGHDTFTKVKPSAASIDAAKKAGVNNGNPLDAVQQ

For `O=C1OCCC/C=C\[C@H]2OC34C=CCN(Cn5nnc6ccccc65)C(=O)[C@H]3N(CCCCCCO)C(=O)[C@@H]4C12` (stereo not given in full), the composite z-score in [1] was -0.35; in [6], -1.08; in test [7], -0.214; in the test with Torsin-1A (Homo sapiens) [8] it was 1.27; with Torsin-1A (Homo sapiens) [9], 1.43; in test [10] it was 0.326. Also, the z-score in test [2] is -0.599 (inactive); in test [3], -2.19 (inactive); in test [4], -1.17 (inactive); in test [5], -0.729 (inactive).
Take `C=CCC(OC(C)=O)[C@@H]1[C@@H](N(Cc2ccc(-c3cccc(C(F)(F)F)c3)o2)C(=O)Cc2ccc(F)cc2)c2cc(OCCCO)ccc2N1C(=O)Cc1ccc(OC)cc1` (stereo not given in full): the composite z-score is -0.186 in [1]; -1.07 in test [6]; -0.183 in test [7]; -2.21 in the test with Torsin-1A (Homo sapiens) [8]; -0.945 in the test with Torsin-1A (Homo sapiens) [9]; 0.392 in [10]. For the same compound, the z-score in test [2] is -0.705 (inactive); in [3] it was -1.63 (inactive); in [4] it was 0.236 (inactive); in test [5], 0.239 (inactive).
Regarding `O=C1OCCC/C=C\[C@H]2OC34C=CCN(Cn5nnc6ccccc65)C(=O)[C@H]3N(CCO)C(=O)[C@@H]4C12` (stereo not given in full), the composite z-score in test [1] was -0.212; in test [6], -0.712; in test [7] it was 0.8; with Torsin-1A (Homo sapiens) [8], -2.75; with Torsin-1A (Homo sapiens) [9], -1.23; in [10], -0.533. The z-score in [2] is -0.363 (inactive); in [3] it was -2.05 (inactive); in test [4], -1.58 (inactive); in [5], -0.713 (inactive).
Consider `C=C(COC)/C(=C/C[C@@H](OC(C)=O)c1ccc(CO)o1)c1cnc2ccccc2c1`, for which the composite z-score came out at 0.387 in [1]; 1.3 in test [6]; 0.147 in test [7]; 0.797 in the test with Torsin-1A (Homo sapiens) [8]; 0.73 in the test with Torsin-1A (Homo sapiens) [9]; 2.1 in test [10]. Also, the z-score in [2] was -0.0797 (inactive); in test [3], -1.14 (inactive); in test [4], 0.159 (inactive); in [5] it was -1.6 (inactive).
With `C=CCNC(=O)[C@@H]1[C@H]2C(=O)O[C@H](c3ccccc3)[C@H](c3ccccc3)N2[C@H](c2ccccc2OCCO)[C@@]12C(=O)N(C(=O)OCCOC)c1ccc(C#CCNC(N)=O)cc12`, the composite z-score in test [1] was 0.0308; in [6], 0.225; in test [7] it was 0.115; with Torsin-1A (Homo sapiens) [8], 0.186; with Torsin-1A (Homo sapiens) [9], 0.697; in [10], 1.53. Further, the z-score in [2] is -0.952 (inactive); in test [3], -0.441 (inactive); in [4], -0.199 (inactive); in test [5] it was 0.447 (inactive).
As for `CN1C(=O)C2C=CC(C(O)c3ccc(I)cc3)N(N3CCCCC3)C2C1=O` (stereo not given), the composite z-score in test [1] is 0.512; in test [6], 1.42; in test [7] it was 0.303; with Torsin-1A (Homo sapiens) [8], 0.702; with Torsin-1A (Homo sapiens) [9], 1.6; in [10] it was 0.624. For the same compound, the z-score in test [2] was -0.394 (inactive); in test [3], 0.175 (inactive); in [4] it was 0.246 (inactive); in [5] it was 0.818 (inactive).
Take `COc1ccc(C(=O)Nc2ccc(CN3C(=O)[C@@]4(O[C@@H](CCn5cc([C@H](O)c6ccccc6)nn5)[C@H]([Si](C)(C)c5ccc(OC)cc5)[C@H]4C)c4ccccc43)cc2)cc1`: the composite z-score is -0.0152 in test [1]; 0.865 in [6]; -0.0405 in [7]; 0.253 with Torsin-1A (Homo sapiens) [8]; 0.163 with Torsin-1A (Homo sapiens) [9]; 1.51 in [10]. The z-score in test [2] was -3.46 (inactive); in [3], -0.576 (inactive); in test [4] it was 2.4 (inactive); in test [5], -1.04 (inactive).
As for `CN(C)C(=O)[C@@]1(Cc2ccccc2)N=C(c2ccc(OCCCO)cc2)O[C@H]1c1ccccc1N=[N+]=[N-]`, the composite z-score in [1] was 0.762; in [6], 1.5; in [7], 0.086; in the test with Torsin-1A (Homo sapiens) [8], 0.697; in the test with Torsin-1A (Homo sapiens) [9], 0.505; in [10], -0.346. Besides, the z-score in test [2] is -4.47 (inactive); in [3] it was -1.05 (inactive); in test [4], 0.115 (inactive); in [5] it was -2.09 (inactive).
For `O=C(C1N=C(c2ccc(OCCCO)cc2)N(c2ccccc2)O1)N1CCOCC1` (stereo not given), the composite z-score in test [1] amounted to 0.427; in test [6], 0.637; in [7] it was 0.0947; with Torsin-1A (Homo sapiens) [8], 0.652; with Torsin-1A (Homo sapiens) [9] it was 0.219; in [10], 0.476. The z-score in test [2] is -3.19 (inactive); in test [3] it was -0.59 (inactive); in test [4], 0.185 (inactive); in test [5] it was -0.472 (inactive).
`C=C(CCCC)C(=O)CC[C@@H](OC(=O)c1cccnc1)c1ccc(CO)o1`: the composite z-score in test [1] was 0.314; in test [6] it was 1.05; in test [7], -0.0774; with Torsin-1A (Homo sapiens) [8], 0.984; with Torsin-1A (Homo sapiens) [9] it was 1.74; in [10], 2.04. For the same compound, the z-score in test [2] was -0.0785 (inactive); in test [3] it was -0.0897 (inactive); in test [4], 2.41 (inactive); in test [5] it was 0.783 (inactive).
For `CCOC(=O)C[C@H]1[C@H](OC(=O)c2ccc(C(=O)c3ccccc3)cc2)[C@@H](NC(=O)c2ccc(-c3ccccc3)cc2)c2cc(OCCCO)ccc2N1C(=O)c1ccccc1`, the composite z-score in test [1] is 0.0074; in [6], 1.11; in test [7], -0.128; in the test with Torsin-1A (Homo sapiens) [8], 0.117; with Torsin-1A (Homo sapiens) [9], 0.311; in test [10], 1.08. Besides, the z-score in test [2] was 0.294 (inactive); in test [3] it was 0.0763 (inactive); in [4] it was 0.0035 (inactive); in [5], -0.254 (inactive).
With `COC(=O)C=C(CC(O)c1cccc(Cl)c1)OC` (stereo not given), the composite z-score in test [1] is 0.321; in [6] it was 0.307; in test [7] it was 1.09; with Torsin-1A (Homo sapiens) [8], 0.208; with Torsin-1A (Homo sapiens) [9], 1.11; in test [10], -0.425. The z-score in [2] is -2.41 (inactive); in test [3] it was -0.179 (inactive); in [4], -0.116 (inactive); in [5], -0.809 (inactive).
On to `CC(C)C[C@@H]1NC(=O)[C@H]2C[C@@H](C(=O)NCCCCCCN)[C@@H](c3ccc(O)cc3)N2C1=O`, for which the composite z-score was determined as 0.0135 in test [1]; 0.569 in test [6]; 0.243 in [7]; 1.07 in the test with Torsin-1A (Homo sapiens) [8]; 0.339 in the test with Torsin-1A (Homo sapiens) [9]; 0.553 in test [10]. Also, the z-score is -0.875 (inactive) in [2], 0.469 (inactive) in [3], 0.553 (inactive) in test [4] and 1.08 (inactive) in [5].
For `CN(C)CCCNC(=O)[C@@]1(c2ccc([N+](=O)[O-])cc2)CC(=O)N(C2CCCCC2)[C@@H]1c1ccc(CO)cc1`, the composite z-score in test [1] is -0.217; in [6], 0.494; in test [7], 0.0342; in the test with Torsin-1A (Homo sapiens) [8], -0.485; with Torsin-1A (Homo sapiens) [9], -0.161; in test [10] it was 0.371. In addition, the z-score is -0.406 (inactive) in test [2], 0.382 (inactive) in test [3], 0.234 (inactive) in test [4] and -0.342 (inactive) in test [5].

The values are drawn from PubChem BioAssay.
